# Results from PubChem BioAssay AID488975 (Johns Hopkins Ion Channel Center, 2010).
# The whole screen tested about 310,000 compounds, of which about 2,600 (0.84%) were called active.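 The calls were made as follows: active = B-score over 3 SD under the library average, and starting fluorescence ratio not unusually high; inactive = the rest.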 The entries come from a sample that favours actives as a whole. Some structures have more than one record in an assay (separate samples or runs), and their calls can disagree.
# Target: High affinity choline transporter 1 (Homo sapiens) (UniProt Q9GZV3)
# Sequence (Q9GZV3 whole entry, looked up): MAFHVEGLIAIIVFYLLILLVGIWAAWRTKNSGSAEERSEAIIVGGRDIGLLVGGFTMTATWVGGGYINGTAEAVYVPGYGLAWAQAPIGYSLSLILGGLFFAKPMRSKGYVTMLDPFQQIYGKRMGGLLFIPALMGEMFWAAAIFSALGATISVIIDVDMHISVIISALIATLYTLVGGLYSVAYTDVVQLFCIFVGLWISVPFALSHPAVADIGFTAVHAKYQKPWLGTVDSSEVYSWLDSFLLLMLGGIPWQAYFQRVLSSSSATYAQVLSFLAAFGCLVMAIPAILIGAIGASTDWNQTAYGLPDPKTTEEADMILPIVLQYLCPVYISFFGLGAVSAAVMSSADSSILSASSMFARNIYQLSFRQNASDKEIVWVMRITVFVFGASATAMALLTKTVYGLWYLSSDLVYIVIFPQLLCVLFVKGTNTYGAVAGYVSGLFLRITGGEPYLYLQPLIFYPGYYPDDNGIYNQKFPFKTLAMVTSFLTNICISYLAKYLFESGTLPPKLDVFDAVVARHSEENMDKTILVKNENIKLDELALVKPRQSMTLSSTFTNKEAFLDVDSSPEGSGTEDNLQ
# Assay: inhibitors of human choline transporter CHT (AID 488975);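 as to B-score: choline stimulus applied at its EC90 after an EC20 pre-addition; B-score computed on integrated fluorescence ratio after choline addition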
# Conditions: CHT-expressing cells, membrane potential dye, choline response, at 10 µM; active compounds read low
SMILES,B-score,outcome
CCOCCn1[nH]c2ccccc2c1=O,inactive,
Cn1c(=N)n(CC(O)c2ccccc2)c2ccccc21 (centres undefined),inactive,
CCCCn1c(N)c(N(CCC(C)C)C(=O)CC2OC(=O)c3ccccc32)c(=O)[nH]c1=O (centres undefined),inactive,
Cc1ccc(C(=O)N/C(=C/C=C/c2ccccc2)C(=O)NCc2ccco2)cc1,-7.21 (active),
CC1CCN(C(=O)CN(c2ccc(Oc3ccccc3)cc2)S(C)(=O)=O)CC1,-5.53 (active),
O=C(CCNC(=O)c1ccc(Br)cc1)Nc1cccc(S(=O)(=O)N2CCCCC2)c1,inactive,
CCN(C(=O)CSc1nnnn1-c1ccccc1OC)C1CCS(=O)(=O)C1 (centres undefined),inactive,
O=C(NCc1ccccn1)Nc1ccc(Cl)cc1,inactive,
Cc1cc(C(=O)OCC(=O)NCc2ccco2)c(C)n1-c1ccccc1,-10 (active),
O=S(=O)(c1cccc(-c2nnc(SC(F)F)n2-c2ccccc2)c1)N1CCCCC1,-6.54 (active),
CC1CC(C)(C)CC2(C1)NC(=O)N(CC(=O)Nc1nccs1)C2=O (centres undefined),inactive,
COc1ccc(C(=O)c2c(C)oc3cc([N+](=O)[O-])c(O)c([N+](=O)[O-])c23)cc1,inactive,
Oc1ccccc1N1CCN(c2ncnc3sc(-c4ccccc4)cc23)CC1,inactive,
O=C(NCc1ccccn1)Nc1ccc(F)cc1,inactive,
COc1cc2ccccc2cc1C(=O)Nc1ccc(S(=O)(=O)Nc2cc(C)on2)cc1,-5.68 (active),
C[N+](C)(CCCCCC[N+](C)(C)CCCN1C(=O)c2cccc3cccc(c23)C1=O)CCCN1C(=O)c2cccc3cccc(c23)C1=O,inactive,
CC(Sc1nn(-c2ccc(Cl)cc2)c(=S)s1)C(=O)NCC1CCCO1 (centres undefined),inactive,
CCNC(=O)CC1C(=O)N(c2ccc(F)cc2)C(=O)N1Cc1cccs1 (centres undefined),inactive,
CC(C)n1c(=S)[nH]c2cc(C(F)(F)F)ccc21,-8.94 (active),
Cc1cccc(C)c1-n1c(C)cc(/C=C2\C(=O)NN(c3ccccc3)C2=O)c1C,inactive,
CC(C)C[C@H](CO)Nc1nc(N(C)c2cccc(Cl)c2)c2ncn(C(C)C)c2n1,inactive,
O=C(Cc1ccc(S(=O)(=O)N2CCOCC2)s1)NCCOc1ccccc1F,inactive,
Cc1cc(C)c(S(=O)(=O)N2CCCC2CNC(=O)c2ccc3c(c2)OCO3)c(C)c1 (centres undefined),inactive,
N=c1n(Cc2ccc(Cl)cc2)c2ccccc2n1CC(O)c1ccco1 (centres undefined),-5.25 (active),
COc1ccc(OCC(=O)OCCN(C)C)cc1,-11 (active),

SMILES,B-score,outcome
CC(C)(C)S(=O)(=O)c1ccccc1-c1noc(-c2ccccc2)c1C(N)=O,inactive,
CCOC(=O)N1CCN(S(=O)(=O)c2ccc(OC)cc2)CC1,inactive,
N#CCN(C(=O)COC(=O)C1CC2CCCC(C1)C2=O)c1ccccc1 (centres undefined),inactive,
CC1CCN(CCCNC(=O)CN2C(=O)CSc3ccc(S(=O)(=O)N4CCCCC4)cc32)CC1,-5.37 (active),
O=C(Nc1ccc2ccccc2c1)/C(=C/c1cccc(Br)c1)NC(=O)c1ccco1,inactive,
O=C(NC1CCCCC1)c1ccc(-c2ccc(Cl)cc2)o1,inactive,
O=C(Nc1cc(-c2ccccc2)nn1-c1ccccc1F)c1ccc([N+](=O)[O-])cc1,inactive,
Cc1cc(/C=C2/C(=N)N3C(=NC2=O)SN=C3S(C)(=O)=O)c(C)n1-c1ccccc1,inactive,
Cc1cccc(N(C)C(=O)CN2C(=O)COc3ccc(S(=O)(=O)N4CCCCCC4)cc32)c1,-6.38 (active),
COc1ccc(N2C(=O)C(CC(=O)Nc3ccc(F)cc3)N(CCc3cccs3)C2=O)cc1 (centres undefined),inactive,
O=C(COc1ccc(Cl)cc1)N1CCN(c2cccc(C(F)(F)F)c2)CC1,inactive,
O=C(Nc1ccn(Cc2ccccc2)n1)c1n[nH]c([N+](=O)[O-])c1Cl,-5.17 (active),
COc1ccc(/C=C2\SC(=O)N(CCC(=O)NC3CCS(=O)(=O)C3)C2=O)cc1 (centres undefined),inactive,
CN(C)CCCN(C(=O)c1ccc(S(=O)(=O)N2CCCCCC2)cc1)c1nc2cc3c(cc2s1)OCCO3,inactive,
CC(=O)OCCOCn1cnn2c(=O)c(Br)c(C)nc12,-5.09 (active),
Cc1ccccc1N1CC(C(=O)Nc2ccc(S(=O)(=O)N3CCCC3)cc2)CC1=O (centres undefined),inactive,
Cc1ccc(S(=O)(=O)NC(C)C(=O)NCc2ccc(Cl)cc2)cc1 (centres undefined),inactive,
O=C(NCc1cccs1)C1CCN(S(=O)(=O)c2ccc(Cl)cc2)CC1,inactive,
CCOC(=O)/C(C#N)=C/c1ccc(N2CCCCC2)cc1,inactive,
CCOc1ccccc1N1CN(Cc2ccccc2)CNC1=S,inactive,
CC(=O)c1ccc(Oc2cc(C)nc(-n3nc(C)cc3C)n2)cc1,-5.97 (active),
CCC(=O)Nc1nnc(S(=O)(=O)N(CC(C)C)c2ccccc2)s1,-5.75 (active),
CCC(CC)C(=O)N1CC(=O)Nc2ccc(Br)cc2C1c1ccccc1 (centres undefined),inactive,
COc1ccc(N2CC(NS(=O)(=O)c3ccc4ccccc4c3)CC2=O)cc1 (centres undefined),inactive,
COc1ccc(CCNc2cc(N3CCN(C(=O)c4ccccc4OC)CC3)ccc2[N+](=O)[O-])cc1OC,inactive,

SMILES,B-score,outcome
Cn1nnc(NC(=O)CSc2ncn[nH]2)n1,inactive,
COc1ccc(C(=O)N[C@H](C(=O)NCc2ccccc2)C(C)C)cc1,inactive,
O=C1c2ccccc2C(=O)c2c1cccc2N1CCN(C/C=C/c2ccccc2)CC1,inactive,
Cc1onc(-c2ccccc2Cl)c1C(=O)N(Cc1ccc(N(C)C)cc1)C(C)C,inactive,
CC1C(=O)N2CCCc3cc(S(=O)(=O)NCc4ccc(F)cc4)cc1c32 (centres undefined),inactive,
CC(C(=O)NC1CCS(=O)(=O)C1)N1C(=O)/C(=C/c2ccc(Cl)cc2)SC1=S (centres undefined),-8.07 (active),
CCCCCCc1cc2cc(-c3nnc(-c4ccccc4)o3)c(=O)oc2cc1O,inactive,
Brc1cnc2ccccc2c1N1CCCCC1,inactive,
C=CCNc1cnn(-c2ccc(C)cc2)c(=O)c1Cl,inactive,
CCN1C(=O)[C@H]2[C@@H](c3ccc(-c4ccc(F)cc4)cc3)N[C@@](Cc3ccccc3)(C(=O)OC)[C@H]2C1=O,inactive,
COc1ccc(S(=O)(=O)N2CCOC23CCN(S(=O)(=O)c2ccc([N+](=O)[O-])cc2)CC3)cc1,inactive,
CN(c1ccccc1)S(=O)(=O)c1ccc(Cl)c(C(=O)OCC(=O)NCc2ccco2)c1,inactive,
O=C(Nc1ncccc1O)c1ccc(S(=O)(=O)N2CCCCCC2)cc1,inactive,
COc1cnn(-c2ccc([N+](=O)[O-])cc2)c(=O)c1Cl,inactive,
COc1ccc(NC(=O)CN(C)C(=O)c2cccc(S(=O)(=O)N3CCN(c4ccccc4)CC3)c2)cc1,inactive,
O=C(NCC(c1ccco1)N1CCc2ccccc2C1)c1ccccc1Cl (centres undefined),inactive,
Cc1ccc(Cc2nnc(SCC(=O)Nc3ccccc3C)[nH]c2=O)cc1,inactive,
COc1ccc(CCNC(=O)C(=O)NCC2CCCN2S(=O)(=O)c2cccs2)cc1OC (centres undefined),inactive,
CN(CC(=O)NCc1cccnc1)S(=O)(=O)c1cc(Cl)ccc1Cl,inactive,
CCOc1cc(N2CCOCC2)c(OCC)cc1NC(=O)COc1cccc(Cl)c1,inactive,
COCCOC1CCN(C(=O)c2ccc(OC)c(OC3CCN(C(C)C)CC3)c2)CC1,inactive,
COc1ccc(N2CCN(C(=O)COC(=O)c3cccc(S(=O)(=O)Nc4ccccc4OC)c3)CC2)cc1,inactive,
COc1cccc(NC(=O)CSc2nccn(-c3ccc4c(c3)OCCO4)c2=O)c1,inactive,
CC(=O)C1C(c2ccc(Cl)cc2)NC(=O)NC1(O)C(F)(F)F (centres undefined),inactive,
O=C(NCCN1CCOCC1)c1ccc(/C=C2\Sc3ccccc3N(Cc3ccc(F)cc3)C2=O)cc1,inactive,

SMILES,B-score,outcome
CCCCN(C1CCS(=O)(=O)C1)S(=O)(=O)c1ccc(C(C)C)cc1 (centres undefined),inactive,
COc1ccccc1CNC(=O)CCn1c(=O)sc2ccccc21,inactive,
O=C1/C(=C/c2ccc(F)cc2)SC(=S)N1NS(=O)(=O)c1ccccc1,-6.62 (active),
OCC[C@H]1C[C@@H](O)[C@H](O)[C@@]2(OCCc3ccccc32)O1,inactive,
Nc1c(-c2ccccc2)nnn1Cc1ccccc1,inactive,
COc1cc(NC(=O)CSC(=S)N2CCCC2)c(OC)cc1Cl,inactive,
COc1ccc(C(C#N)(CC(=O)O)c2cnccn2)cc1OC (centres undefined),inactive,
Cc1oc2c(F)c(F)c(F)c(F)c2c1S(=O)(=O)Nc1cccc(C(F)(F)F)c1,-5.14 (active),
O=C(CCN1CCN(C/C=C/c2ccccc2)CC1)Nc1cccc(F)c1,inactive,
Cc1ccnc(NC(=O)c2ccco2)n1,inactive,
O=C(OCCOCn1cc(Br)c(=O)[nH]c1=O)c1ccccc1,inactive,
CN(CC(=O)NCc1ccc(Cl)cc1)S(=O)(=O)c1cccs1,inactive,
COc1cc(N)c(Cl)cc1C(=O)OCC(=O)c1ccc2c(c1)NC(=O)CO2,inactive,
CC1CCN(c2ccc(C(=O)Nc3nnc(C4CC4)s3)cc2[N+](=O)[O-])CC1,inactive,
COc1ccc(N2C(=O)C(Cc3ccccc3)NC2=S)cc1 (centres undefined),inactive,
Cn1c2ccccc2c(=O)c2c(O)cccc21,-5.96 (active),
C=CCNC(=O)C1CC2c3ccccc3C1c1ccccc12 (centres undefined),inactive,
CCN(Cc1ccccc1)S(=O)(=O)c1cc(C(=O)O)ccc1OC,-5.82 (active),
O=C1N[C@@H](Cc2ccccc2)C(=O)N2[C@H]1C[C@]1(Br)c3ccccc3N(S(=O)(=O)c3ccccc3)[C@H]21,inactive,
COc1ccc(S(=O)(=O)N2CCCCCC2)cc1C(=O)N(C)Cc1cccc(OC)c1OC,inactive,
CC1(C)SC2C(NC(=O)COc3ccccc3)C(=O)N2C1C(=O)O (centres undefined),-6.15 (active),inactive
Cc1ccc(N(Cc2ccc(C(=O)Nc3ccccc3C(=O)NCc3ccco3)cc2)S(C)(=O)=O)cc1C,inactive,
CC1(C)S[C@@H]2[C@H](N=CN3CCCCCC3)C(=O)N2[C@H]1C(=O)O,inactive,
